The sample as a whole holds a higher share of hits than the screen did.
Tb PYK inh = blocks Trypanosoma brucei pyruvate kinase. Q57TT1. TbPYK enzyme, Kinase-Glo Plus ATP luminescence, 45 min. Potency, µM (series often up to 76.8 µM), inactives show at the highest dose activity, negative = inhibition, most hits filed as inhibitors. 410,000 tested, 0.12% active; note: potency is the fitted concentration of half-maximal effect; % is set by controls: 0 for no effect and ±100 for the full control effect; nearly all actives have a fitted effect of over 50% in size
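Screened from lowest to highest concentration, compounds were pinned into TbPYK/substrate mixtures, and ADP (130 uM final) was added. Plates sat at room temperature for 45 min prior to Kinase-Glo Plus detection by luminescence.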
Shiga inhibitor = Shiga toxin inhibition; Vero cells, Shiga toxin protein synthesis inhibition reporter; 290,000 tested, 9.2% active; inhibition, % at 38.7 µM; in the data active = inhibition mostly above about 28%, no sharp cut-off; inactive = mostly below about 43%; note: 0% is about no effect
LmPK inh = LmPK (Leishmania mexicana) enzyme inhibition; Q27686; purified LmPK, Kinase-Glo ATP luminescence, 1 h; Potency, µM (highest dose often 57.5 µM), for the others: at the highest dose activity change, negative = inhibition, actives largely listed as inhibitors; 290,000 tested, 0.37% active; AID 1721; note: potency is the fitted concentration of half-maximal effect; % is set by controls: 0 for no effect and ±100 for the full control effect
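Pyruvate kinase activity monitored as ATP production (luciferase luminescence). Conditions: 0.1 nM enzyme, 0.5 mM PEP, 0.1 mM ADP, 1 h, RT; normalized against uninhibited and no-enzyme wells.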
Giardia FBPA inh = blocks Giardia fructose-bisphosphate aldolase activity; Potency, µM (highest dose often 59.6 µM), for the others: at the top dose activity, negative = inhibition, hits mostly inhibitors; AID 2451; 290,000 tested, 0.71% active; purified Giardia FBPA; A8B2U2; note: potency is the fitted concentration of half-maximal effect; % is set by controls: 0 for no effect and ±100 for the full control effect; nearly all actives have a fitted effect of over 55% in size
Target sequence (A8B2U2 whole entry, looked up): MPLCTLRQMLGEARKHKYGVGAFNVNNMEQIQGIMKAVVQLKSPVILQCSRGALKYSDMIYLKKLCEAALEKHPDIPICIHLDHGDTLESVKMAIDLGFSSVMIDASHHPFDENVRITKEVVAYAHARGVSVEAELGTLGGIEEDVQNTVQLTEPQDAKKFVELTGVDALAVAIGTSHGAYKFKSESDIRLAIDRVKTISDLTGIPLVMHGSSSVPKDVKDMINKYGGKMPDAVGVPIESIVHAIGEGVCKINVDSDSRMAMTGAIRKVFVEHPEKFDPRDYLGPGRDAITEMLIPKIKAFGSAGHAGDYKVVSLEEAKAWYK
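Giardia FBPA (40 nM reagent) was preincubated 10 min at RT with compound (up to 57.5 uM final), then substrate plus GAPDH/TPI/NAD/arsenate coupling system with diaphorase/resazurin was added; resorufin fluorescence (525/598 nm) was read after 20 min.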
Sm TGR block = blocks Schistosoma mansoni thioredoxin glutathione reductase; purified TGR, DTNB reduction, TNB absorbance 405 nm; Q962Y6; 360,000 tested, 3% active; Potency, µM (highest dose often 114 µM), inactives show top-dose activity change, negative = inhibition, hits mostly inhibitors; note: potency is the fitted concentration of half-maximal effect; % is set by controls: 0 for no effect and ±100 for the full control effect; nearly all actives have a fitted effect of over 60% in size
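Kinetic colorimetric format: TGR-catalysed, NADPH-driven DTNB reduction monitored via TNB absorbance. Enzyme dispensed at 20 nM; compound exposure 15 min at room temperature before reaction start.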
CHX counter = counter-screen hit for Shiga toxin inhibitors, cycloheximide. cell reporter, cycloheximide protein synthesis inhibition counterscreen. max response, %. 300,000 tested, 12% active. AID 2314; in the data active = max response mostly above about 13%, no sharp cut-off; inactive = mostly below about 14%; note: read at 38.3 µM for the half of the compounds with a filed dose; 0% is about no effect
* hit, by the source's call; [ ] = dose if it differs, or a comment. Unless noted, calls come from the whole dose curve; as a rule, active = well fitted curve in the direction sought with a large enough effect; inconclusive = small, poorly fitted or top-dose-only effect, or another doubt; inactive = no such curve, though single readings can be large; an effect the other way counts as inactive or inconclusive.

What do the screens show for `Cc1ccc(S(=O)(=O)NC(=O)c2cc(C)n(-c3ccc(N(C)C)cc3)c2C)cc1`?
Tb PYK inh: 8.4%; Shiga inhibitor: 50.5*; LmPK inh: 7.0%; Giardia FBPA inh: 23.6%; Sm TGR block: -2.2%; CHX counter: 19.4*

Results for COCC(=O)N1CCCC(N(C)CCc2ccc(OC)c(OC)c2)C1 (stereo not drawn) ?
Tb PYK inh: -22.0%; LmPK inh: 3.7%; Giardia FBPA inh: 4.9%; Sm TGR block: -31.3%; CHX counter: 18.0*

What do the screens show for `Cc1cccc(C)c1OCc1nc2ccccc2[nH]1`?
Tb PYK inh: -3.2%; Shiga inhibitor: -0.2; LmPK inh: 2.6%; Giardia FBPA inh: -9.5%; Sm TGR block: 1.3%; CHX counter: 3.1

Results for CCS(=O)(=O)N1CCC(c2nc(-c3ccc(C(F)(F)F)cc3)no2)CC1 ?
Tb PYK inh: -11.9%; Shiga inhibitor: -16.9; LmPK inh: -2.5%; Giardia FBPA inh: -0.6%; Sm TGR block: 3.3%; CHX counter: -0.4

What do the screens show for `S=C(Nc1cccc2ccccc12)NC1CCCCC1`?
Tb PYK inh: 0.5%; Shiga inhibitor: 50.8*; LmPK inh: 4.4%; Giardia FBPA inh: inconclusive; Sm TGR block: 1.8%; CHX counter: 40.3*

What do the screens show for `CCN1C(=O)/C(=C/C=C2/CCCN2C)OC1=S`?
Tb PYK inh: 0.2%; Shiga inhibitor: 45.7*; LmPK inh: -5.6%; Giardia FBPA inh: -21.9%; Sm TGR block: -5.6%; CHX counter: 28.1*

How did COc1ccc(-c2nc(CS(=O)CC(=O)NCc3ccc(C)cc3)c(C)o2)cc1OC (stereo not drawn) do in these assays?
Tb PYK inh: 2.3%; Shiga inhibitor: 7.7; LmPK inh: -4.3%; Giardia FBPA inh: -5.9%; Sm TGR block: 39.8µM*; CHX counter: 1.8

Results for Cc1nc2cc(NC(=O)NCCCO)ccc2o1 ?
Tb PYK inh: 2.3%; Shiga inhibitor: 1.3; LmPK inh: -1.9%; Giardia FBPA inh: 2.2%; Sm TGR block: -0.6%; CHX counter: -2.3

What do the screens show for `O=C(CNC(=O)[C@@H]1Cc2ccccc2CN1)NC1CCCC1`?
Tb PYK inh: -1.8%; Shiga inhibitor: 53.0; LmPK inh: 4.7%; Sm TGR block: 0.0%; CHX counter: 24.3*

Results for COc1ccc(-n2c(=O)c3c(c4cc(OC)ccc4n3C)n(Cc3c(F)cccc3Cl)c2=O)cc1 ?
Tb PYK inh: 3.7%; Sm TGR block: 0.6%

How did COc1cccc(C(=O)NCC2CCCN(C(=O)Cc3cccc(C)c3)C2)c1OC (stereo not drawn) do in these assays?
Tb PYK inh: 3.1%

How did CC(C)Oc1ccc(C(=O)Nc2ccc3c(c2)n(C)c(=O)n3C)cc1 do in these assays?
Tb PYK inh: 5.6%; Shiga inhibitor: 47.4; LmPK inh: 0.4%; Giardia FBPA inh: 8.3%; Sm TGR block: -6.6%; CHX counter: 23.5

What do the screens show for `CC1(C)CC(=O)C=C(c2ccc(COC(=O)c3cccc(C(F)(F)F)c3)cc2)C1=O`?
Tb PYK inh: -2.0%

Results for Cc1ccc(C(=O)C2=C(O)C(=O)N(c3ncccn3)C2c2cccc(Cl)c2)o1 (stereo not drawn) ?
Shiga inhibitor: 8.9; LmPK inh: 3.8%; Giardia FBPA inh: -25.6%; Sm TGR block: 11.2µM*; CHX counter: 2.9

How did CSc1cccc(NC(=O)N2CCc3ccc(NC(=O)c4ccccn4)cc3C2)c1 do in these assays?
Tb PYK inh: -1.3%; Shiga inhibitor: 77.4*; LmPK inh: -12.8%; Sm TGR block: 6.7%; CHX counter: 18.4*

What do the screens show for `O=C(Nc1nccs1)C1CC(=O)N(Cc2ccco2)C1` (stereo not drawn)?
Tb PYK inh: 1.1%; Shiga inhibitor: -10.0; LmPK inh: 4.4%; Giardia FBPA inh: 0.2%; Sm TGR block: 10µM*; CHX counter: 9.1

What do the screens show for `Cc1ccc(OC(=O)c2ccc(C)c(C)c2)cn1`?
Tb PYK inh: 2.7%; Shiga inhibitor: 51.6*; LmPK inh: -3.9%; Giardia FBPA inh: 3.1%; Sm TGR block: 1.9%; CHX counter: 33.9*

How did O=C(CC1N=C2c3ccccc3N=C(SCc3cccc(Cl)c3)N2C1=O)NC1CCCCC1 (stereo not drawn) do in these assays?
Tb PYK inh: -3.8%; Sm TGR block: inconclusive

Results for Cc1ccc(Nc2nc(N/N=C/c3c[nH]c4ccccc34)nc(N3CCOCC3)n2)cc1 ?
Tb PYK inh: 4.7%; Shiga inhibitor: 47.4; LmPK inh: 1.5%; Giardia FBPA inh: 0.3%; Sm TGR block: -1.7%; CHX counter: 14.7*

How did COC(=O)COc1ccc(Cl)cc1C1Nc2ccccc2C(=O)N1c1ccc(OC)cc1 (stereo not drawn) do in these assays?
Tb PYK inh: -0.3%; Shiga inhibitor: 15.5; LmPK inh: 7.3%; Giardia FBPA inh: 3.3%; Sm TGR block: 4.4%; CHX counter: 12.1

What do the screens show for `C[C@H](NC(=O)OC(C)(C)C)c1nnc(SCc2ccc(Cl)cc2Cl)o1`?
Tb PYK inh: 3.4%; Sm TGR block: 12.4%

Results for CC(=O)c1cc2c(cc1NC(=O)CCC1CCCC1)OCO2 ?
Shiga inhibitor: -1.0; LmPK inh: -0.5%; Giardia FBPA inh: -0.6%; Sm TGR block: 1.9%; CHX counter: 3.1

How did COc1ccccc1OCc1ccc(C(=O)N2CCCCC2)o1 do in these assays?
Tb PYK inh: -10.0%; Shiga inhibitor: 26.0; LmPK inh: -1.1%; Giardia FBPA inh: -6.7%; Sm TGR block: inconclusive; CHX counter: 12.8*

What do the screens show for `Cc1cc2c(ccc3[nH]onc32)n1`?
Tb PYK inh: 4.1%; Shiga inhibitor: -9.2; LmPK inh: -1.1%; Giardia FBPA inh: inconclusive; Sm TGR block: 31.6µM*; CHX counter: -3.9

Results for CC(=O)c1sc(Nc2ccc3c(c2)OCO3)nc1C ?
Tb PYK inh: -12.1%

What do the screens show for `Cc1ccc(S(=O)(=O)NN/C(=N/S(=O)(=O)c2ccccc2)c2ccccc2)cc1`?
Tb PYK inh: -18.2%; Shiga inhibitor: -7.5; LmPK inh: -4.1%; Giardia FBPA inh: 6.2%; Sm TGR block: 1.4%; CHX counter: 8.4

How did C/C(=N\Nc1cc(-c2ccccc2)nc(-c2ccc(Br)cc2)n1)c1cccc(N)c1 do in these assays?
Tb PYK inh: 1.5%

What do the screens show for `COc1ccc(-c2cc(C(=O)N3CCCCCC3)no2)cc1OC`?
Tb PYK inh: 3.2%; Shiga inhibitor: 51.7*; LmPK inh: 0.4%; Giardia FBPA inh: -0.4%; Sm TGR block: -8.9%; CHX counter: 30.4*

How did COc1cc2c(cc1NC(=O)COC(=O)[C@@H](NS(=O)(=O)c1cccc(Cl)c1)C(C)C)oc1ccccc12 do in these assays?
Tb PYK inh: -0.4%; Shiga inhibitor: 23.4; LmPK inh: 5.5%; Giardia FBPA inh: -0.2%; Sm TGR block: 7.2%; CHX counter: 12.7*
